Results as given in PubChem BioAssay.
For some of these results: Results with a measured potency or affinity are listed apart. Active and inactive are the calls of the source. Unless noted, no rule for the calls is given here.

Columns and labels:
[1] = antimalarial activity against Dd2 strain (AID 2302;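 active = growth inhibition above 50% at the single 2 µM test dose, taken to imply half-maximal potency below 2 µM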;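 also: 0% = DMSO untreated growth and 100% = chloroquine plus artemisinin killed control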); conditions: P. falciparum Dd2 in RBCs, LDH growth readout, 72 h; at 2 µM; stronger effect = higher value
[2] = human hepatoma cell viability loss – ATP luminescence, cytotoxicity control for P. falciparum antimalarial project, primary screen (AID 2303;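 active = inhibition above 50%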;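 also: 0% = DMSO wells and 100% = digitonin-killed cells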); conditions: HepG2 viability, 24-48 h, at 10 µM, stronger effect = higher value
[3] = target: L-lactate dehydrogenase (Plasmodium falciparum (isolate CDC / Honduras)) (UniProt Q27743); assay: PfLDH activity inhibition – cell lysate, 3D7 strain, counter-screen for P. falciparum growth inhibition project (AID 2304);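 also: 0% = vehicle and 100% = reference inhibitor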; conditions: P. falciparum 3D7 crude extract, LDH APAD/NBT absorbance; at 2 µM; stronger effect = higher value
Sequence of L-lactate dehydrogenase (Plasmodium falciparum (isolate CDC / Honduras)) (Q27743 whole entry, looked up): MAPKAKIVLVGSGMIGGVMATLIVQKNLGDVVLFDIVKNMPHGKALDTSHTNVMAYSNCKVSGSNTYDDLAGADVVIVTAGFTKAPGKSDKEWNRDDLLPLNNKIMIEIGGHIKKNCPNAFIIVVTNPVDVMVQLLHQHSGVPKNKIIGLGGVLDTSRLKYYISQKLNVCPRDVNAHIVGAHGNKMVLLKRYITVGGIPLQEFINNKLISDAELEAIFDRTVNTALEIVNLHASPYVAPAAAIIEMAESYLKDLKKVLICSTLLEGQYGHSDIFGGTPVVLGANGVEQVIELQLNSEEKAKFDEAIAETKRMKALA

[4] = inhibition of 3D7 malaria parasite growth – strain 3D7 (AID 2306);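 also: 0% = DMSO wells and 100% = chloroquine plus artemisinin control wells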; conditions: P. falciparum 3D7 erythrocytic growth, LDH absorbance, 72 h; at 2 µM; stronger effect = higher value
[5] = target: Calcium-dependent protein kinase 1 (Plasmodium falciparum (isolate 3D7)) (UniProt P62344); assay: PfCDPK1 kinase inhibitors, biochemical, TCAMS library (AID 1159585; cut-off not given, nearly all actives have IC50 up to about 0.98 µM;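 also: inhibitors leave more ATP so luminescence rises with inhibition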); conditions: recombinant PfCDPK1, Kinase-Glo ATP depletion luminescence
Sequence of Calcium-dependent protein kinase 1 (Plasmodium falciparum (isolate 3D7)) (P62344 whole entry, looked up): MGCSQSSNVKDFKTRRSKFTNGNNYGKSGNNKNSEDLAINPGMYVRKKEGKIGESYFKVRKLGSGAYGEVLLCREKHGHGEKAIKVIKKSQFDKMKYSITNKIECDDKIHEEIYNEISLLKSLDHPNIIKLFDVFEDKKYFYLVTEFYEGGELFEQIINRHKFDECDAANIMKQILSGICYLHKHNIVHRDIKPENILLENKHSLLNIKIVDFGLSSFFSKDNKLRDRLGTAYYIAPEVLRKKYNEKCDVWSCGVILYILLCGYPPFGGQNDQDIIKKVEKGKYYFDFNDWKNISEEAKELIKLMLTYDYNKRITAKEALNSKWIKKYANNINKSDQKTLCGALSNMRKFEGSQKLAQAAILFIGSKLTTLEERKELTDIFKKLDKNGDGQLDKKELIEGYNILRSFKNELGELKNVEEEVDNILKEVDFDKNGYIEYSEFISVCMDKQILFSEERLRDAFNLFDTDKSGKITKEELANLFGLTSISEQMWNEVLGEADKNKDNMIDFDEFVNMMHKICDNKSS

[6] = target: Plasmodium falciparum protein kinase 6 (PK6, PF3D7_1337100) (UniProt Q8IDW1); assay: PfPK6 kinase inhibitors, biochemical, TCAMS library (AID 1159586); conditions: recombinant PfPK6, Kinase-Glo ATP depletion luminescence
Sequence of Plasmodium falciparum protein kinase 6 (PK6, PF3D7_1337100) (Q8IDW1 1-305): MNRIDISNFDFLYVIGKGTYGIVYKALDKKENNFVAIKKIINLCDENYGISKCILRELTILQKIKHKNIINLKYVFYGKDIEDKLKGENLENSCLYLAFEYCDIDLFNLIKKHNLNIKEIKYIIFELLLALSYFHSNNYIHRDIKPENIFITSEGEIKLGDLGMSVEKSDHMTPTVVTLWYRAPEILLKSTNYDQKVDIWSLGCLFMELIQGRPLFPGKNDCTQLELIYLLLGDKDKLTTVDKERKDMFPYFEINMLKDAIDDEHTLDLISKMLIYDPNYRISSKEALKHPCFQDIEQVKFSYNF

[7] = target: Protein kinase 7 (PK7), Plasmodium falciparum 3D7 (PF3D7_0213400) (UniProt Q7YTF7); assay: inhibition of Plasmodium PK7 catalytic activity – biochemical, TCAMS antimalarial set, Kinase-Glo luminescence (AID 1159587); conditions: recombinant PfPK7, Kinase-Glo ATP depletion luminescence
Sequence of Protein kinase 7 (PK7), Plasmodium falciparum 3D7 (PF3D7_0213400) (Q7YTF7 1-343): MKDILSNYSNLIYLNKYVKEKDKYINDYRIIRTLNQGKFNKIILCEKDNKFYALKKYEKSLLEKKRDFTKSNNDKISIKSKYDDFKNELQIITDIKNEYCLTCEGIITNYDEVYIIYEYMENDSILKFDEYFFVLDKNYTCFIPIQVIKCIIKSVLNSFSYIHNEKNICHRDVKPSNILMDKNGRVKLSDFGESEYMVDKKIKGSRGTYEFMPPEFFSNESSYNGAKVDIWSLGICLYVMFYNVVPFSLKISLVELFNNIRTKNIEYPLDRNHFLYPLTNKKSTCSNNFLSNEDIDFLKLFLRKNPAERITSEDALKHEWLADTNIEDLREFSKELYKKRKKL

[8] = target: Calcium-dependent protein kinase 4 (Plasmodium falciparum (isolate 3D7)) (UniProt Q8IBS5); assay: PfCDPK4 kinase inhibitors, biochemical, TCAMS library (AID 1159588; cut-off not given, nearly all actives have IC50 up to about 0.91 µM); conditions: recombinant PfCDPK4, Kinase-Glo ATP depletion luminescence
Sequence of Calcium-dependent protein kinase 4 (Plasmodium falciparum (isolate 3D7)) (Q8IBS5 whole entry, looked up): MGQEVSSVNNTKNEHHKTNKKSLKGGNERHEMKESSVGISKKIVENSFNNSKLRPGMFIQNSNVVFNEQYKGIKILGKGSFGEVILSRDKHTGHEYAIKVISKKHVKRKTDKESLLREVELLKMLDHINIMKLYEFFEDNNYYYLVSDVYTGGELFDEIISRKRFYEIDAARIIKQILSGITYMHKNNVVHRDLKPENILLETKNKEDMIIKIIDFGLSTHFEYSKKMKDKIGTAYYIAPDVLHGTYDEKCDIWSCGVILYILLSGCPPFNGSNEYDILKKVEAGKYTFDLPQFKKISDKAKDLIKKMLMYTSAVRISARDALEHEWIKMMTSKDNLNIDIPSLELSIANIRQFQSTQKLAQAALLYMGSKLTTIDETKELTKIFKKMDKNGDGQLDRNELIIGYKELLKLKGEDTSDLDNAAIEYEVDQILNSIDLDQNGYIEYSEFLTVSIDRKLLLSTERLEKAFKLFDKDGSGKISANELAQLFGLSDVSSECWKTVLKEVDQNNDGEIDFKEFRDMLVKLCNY

N#Cc1ccccc1N1CCN(C2CCC(NC(=O)c3n[nH]c4cc(C(F)(F)F)ccc34)CC2)CC1 (stereo not drawn)
inactive: growth inhibition [1] 34% | inhibition [2] 15% | inhibition [3] -4% | outcome [5] | outcome [6] | outcome [7] | outcome [8]
active: growth inhibition [4] 84%

CC(O)C1CCCCN1C(=O)c1ccc(-c2cccc(-c3nc4ccc(F)cc4[nH]3)c2)cc1 (stereo not drawn)
inactive: inhibition [2] 30% | inhibition [3] -6% | outcome [5] | outcome [6] | outcome [7] | outcome [8]
active: growth inhibition [1] 97% | growth inhibition [4] 100%

COc1ccc2c(c1C1CCN(CCCCNC(=O)c3ccc(NC(=O)c4ccc(Cl)cc4)cc3)CC1)CCCC2
inactive: inhibition [2] 19% | inhibition [3] -2% | outcome [5] | outcome [6] | outcome [7] | outcome [8]
active: growth inhibition [1] 99% | growth inhibition [4] 101%

CCc1nc(N)nc(N)c1-c1ccc(C(C)(C)C)cc1
inactive: growth inhibition [1] -5% | inhibition [2] 27% | inhibition [3] -7% | outcome [5] | outcome [6] | outcome [7] | outcome [8]
active: growth inhibition [4] 94%

Cc1c(C)c2c(c(C)c1O)CC[C@](C)(C(=O)N1CCC(CCN3CCC(c4c[nH]c5ccccc45)CC3)CC1)O2
inactive: inhibition [2] 31% | inhibition [3] 0% | outcome [5] | outcome [6] | outcome [7] | outcome [8]
active: growth inhibition [1] 74% | growth inhibition [4] 99%

O=C(NCCN1CCC(NC(=O)c2ccc(-c3ccccn3)s2)CC1)c1ccc(Cl)c(Cl)c1
active: growth inhibition [4] 97%
inactive: growth inhibition [1] 48% | inhibition [2] 24% | inhibition [3] -5% | outcome [5] | outcome [6] | outcome [7] | outcome [8]

CCOC(=O)c1[nH]c(-c2ccc(-c3ccccc3)cc2)nc1N
inactive: growth inhibition [1] 2% | inhibition [2] -1% | inhibition [3] 6% | outcome [5] | outcome [6] | outcome [7] | outcome [8]
active: growth inhibition [4] 98%

CCc1cc(Cc2cnc(N)nc2N)cc(CC)c1OC
inactive: growth inhibition [1] 12% | inhibition [2] 3% | inhibition [3] 8% | outcome [5] | outcome [6] | outcome [7] | outcome [8]
active: growth inhibition [4] 90%

CCCNC(=O)C1CCN(C(c2ccccc2)c2ccc(Cl)c(Cl)c2)CC1 (stereo not drawn)
active: growth inhibition [1] 90% | growth inhibition [4] 90%
inactive: inhibition [2] 15% | inhibition [3] 1% | outcome [5] | outcome [6] | outcome [7] | outcome [8]

O=C(/C=C/c1ccc(Cl)c(Cl)c1)NCCCCCN1CCC(NC(=O)Nc2ccc(Oc3ccccc3)cc2)C1 (stereo not drawn)
active: growth inhibition [4] 99%
inactive: growth inhibition [1] 6% | inhibition [2] 35% | inhibition [3] 4% | outcome [5] | outcome [6] | outcome [7] | outcome [8]

CCCCCn1c(Sc2ccc(C#N)c([N+](=O)[O-])c2)nnc1-c1cc(OC)cc(OC)c1
inactive: growth inhibition [1] 24% | inhibition [2] 17% | inhibition [3] 1% | outcome [5] | outcome [6] | outcome [7] | outcome [8]
active: growth inhibition [4] 93%

CS(=O)(=O)N(c1ccc(F)cc1)c1cc(C(=O)N[C@@H](Cc2ccccc2)[C@H](O)CNCc2cccc(C(F)(F)F)c2)cc(N2CCCC2=O)c1
inactive: inhibition [2] -4% | inhibition [3] -1% | outcome [5] | outcome [6] | outcome [7] | outcome [8]
active: growth inhibition [1] 65% | growth inhibition [4] 91%

O=C(Nc1ccc(OC2CCN(Cc3ccc(F)cc3)C2)c(Cl)c1)c1ccc(F)cc1 (stereo not drawn)
inactive: inhibition [2] 10% | inhibition [3] -3% | outcome [5] | outcome [6] | outcome [7] | outcome [8]
active: growth inhibition [1] 94% | growth inhibition [4] 96%

O=C(c1cccc(-c2ccc(-c3nc4ccc(F)cc4[nH]3)s2)c1)N1CCCCC1CN1CCC(O)C1 (stereo not drawn)
inactive: inhibition [2] 23% | inhibition [3] 2% | outcome [5] | outcome [6] | outcome [7] | outcome [8]
active: growth inhibition [1] 85% | growth inhibition [4] 101%

COc1ccc(CCNCC(O)COc2nccc3c(S(=O)(=O)N4CCCNCC4)cccc23)cc1OC (stereo not drawn)
active: inhibition [2] 59% | growth inhibition [4] 96%
inactive: growth inhibition [1] -5% | inhibition [3] -6% | outcome [5] | outcome [6] | outcome [7] | outcome [8]

COc1cc(N(Cc2ccc(F)cc2)C(=O)c2ccc(-c3ccccc3)cc2)ccc1OCCN1CCCC1
active: growth inhibition [4] 93%
inactive: growth inhibition [1] 4% | inhibition [2] 11% | inhibition [3] -4% | outcome [5] | outcome [6] | outcome [7] | outcome [8]

Cc1cccc2[nH]c(-c3ccc(-c4cccc(NC(=O)NCc5cccc(F)c5)c4)s3)nc12
active: growth inhibition [4] 88%
inactive: growth inhibition [1] 8% | inhibition [2] 24% | inhibition [3] -2% | outcome [5] | outcome [6] | outcome [7] | outcome [8]

NC1CCN(CCc2ccc(NS(=O)(=O)c3ccc(-c4ccccc4)cc3)cc2)CC1
active: growth inhibition [4] 100%
inactive: growth inhibition [1] 19% | inhibition [2] 17% | inhibition [3] 0% | outcome [5] | outcome [6] | outcome [7] | outcome [8]

CC(=O)Nc1cccc(C(=O)Nc2cccc(-c3csc(-c4nc5ccccc5[nH]4)c3)c2)c1
active: growth inhibition [1] 97% | growth inhibition [4] 96%
inactive: inhibition [2] 39% | inhibition [3] 1% | outcome [5] | outcome [6] | outcome [7] | outcome [8]

NC(=O)c1cnc2cc(-c3ccoc3)ccc2c1Nc1ccc(NC(=O)Nc2ccccc2Cl)cc1
inactive: inhibition [2] 39% | inhibition [3] -5% | outcome [5] | outcome [6] | outcome [7] | outcome [8]
active: growth inhibition [1] 76% | growth inhibition [4] 100%

CC(C)CCN1CCC(Oc2ccc(NC(=O)c3ccccc3)cc2Cl)CC1
active: growth inhibition [1] 88% | growth inhibition [4] 87%
inactive: inhibition [2] 17% | inhibition [3] 5% | outcome [5] | outcome [6] | outcome [7] | outcome [8]

COc1ccc2nccc([C@@H](O)CN3CCC(NCc4cc5cccc(O)c5c(=O)[nH]4)CC3)c2c1
active: growth inhibition [1] 66% | growth inhibition [4] 99%
inactive: inhibition [2] 8% | inhibition [3] 3% | outcome [5] | outcome [6] | outcome [7] | outcome [8]

CCN(CC)CC(O)CNc1c2ccc([N+](=O)[O-])cc2nc2cc(OC)c(OC)cc12 (stereo not drawn)
inactive: inhibition [3] -4% | outcome [5] | outcome [6] | outcome [7] | outcome [8]
active: growth inhibition [1] 100% | inhibition [2] 78% | growth inhibition [4] 100%

CCN(CC)CCCN(CCCN(CC)CC)c1cc(C)nc(Nc2ccc(Cl)cc2)n1
inactive: growth inhibition [1] 7% | inhibition [2] 11% | inhibition [3] 2% | outcome [5] | outcome [6] | outcome [7] | outcome [8]
active: growth inhibition [4] 101%

O=C(COc1ccc(C(=O)c2ccccc2)cc1)Nc1nccs1
inactive: growth inhibition [1] 18% | inhibition [2] 0% | inhibition [3] 2% | outcome [5] | outcome [6] | outcome [7] | outcome [8]
active: growth inhibition [4] 94%

O=C(Nc1cccc(-c2cccc(-c3nc4ccc(C(F)(F)F)cc4[nH]3)c2)c1)c1cccnc1Cl
inactive: inhibition [3] 1% | outcome [5] | outcome [6] | outcome [7] | outcome [8]
active: growth inhibition [1] 58% | inhibition [2] 56% | growth inhibition [4] 95%

Fc1ccc2nccc(NN=Cc3ccccc3Cl)c2c1
active: growth inhibition [4] 100%
inactive: growth inhibition [1] 39% | inhibition [2] 3% | inhibition [3] 0% | outcome [5] | outcome [6] | outcome [7] | outcome [8]

Cc1ccccc1C1CCN(C2CCC(NC(=O)/C=C/c3ccc(C#N)cc3)CC2)CC1 (stereo not drawn)
inactive: growth inhibition [1] 13% | inhibition [2] 39% | inhibition [3] 0% | outcome [5] | outcome [6] | outcome [7] | outcome [8]
active: growth inhibition [4] 87%

COc1cc2nc(N3CCC(CNC(=O)c4ccc(-c5ccc(C(=O)N(C)C)cc5OCCN(C)C)cc4)CC3)nc(N)c2cc1OC
inactive: growth inhibition [1] -1% | inhibition [2] -1% | inhibition [3] -6% | outcome [5] | outcome [6] | outcome [7] | outcome [8]
active: growth inhibition [4] 95%

COc1cccc(CC(=O)NC2CCN(c3ccnc4cc(Cl)ccc34)C2)c1 (stereo not drawn)
active: growth inhibition [1] 85% | growth inhibition [4] 101%
inactive: inhibition [2] 9% | inhibition [3] -2% | outcome [5] | outcome [6] | outcome [7] | outcome [8]

O=C(/C=C/c1ccc(Cl)c(Cl)c1)NCCCCCN1CC[C@H](NC(=O)Nc2ccc(Oc3ccccc3)cc2)C1
active: growth inhibition [4] 100%
inactive: growth inhibition [1] 14% | inhibition [2] 47% | inhibition [3] -9% | outcome [5] | outcome [6] | outcome [7] | outcome [8]

CN(C)CCNCc1cccc(-c2ccc3c(Nc4ccc(Oc5ccccc5)cc4)ccnc3c2)c1
active: growth inhibition [1] 99% | growth inhibition [4] 101%
inactive: inhibition [2] 31% | inhibition [3] 2% | outcome [5] | outcome [6] | outcome [7] | outcome [8]

Cc1c(CNCCCNc2nc3ccccc3[nH]2)[nH]c2cc(Cl)cc(Cl)c12
inactive: growth inhibition [1] -1% | inhibition [3] -6% | outcome [5] | outcome [6] | outcome [7] | outcome [8]
active: inhibition [2] 59% | growth inhibition [4] 101%

Cc1cc(NCCCCCCCCNc2cc(C)nc3ccccc23)c2ccccc2n1
inactive: growth inhibition [1] -1% | inhibition [3] -1% | outcome [5] | outcome [6] | outcome [7] | outcome [8]
active: inhibition [2] 59% | growth inhibition [4] 101%

COc1ccc(CCN(Cc2cccs2)C(=O)c2cc3sccc3n2C)cc1OC
active: growth inhibition [1] 97% | growth inhibition [4] 94%
inactive: inhibition [2] 0% | inhibition [3] 1% | outcome [5] | outcome [6] | outcome [7] | outcome [8]

O=C(/C=C/C=C/c1ccc(Cl)c(Cl)c1)NCCCCCN1CCCC2CCCCC21 (stereo not drawn)
inactive: growth inhibition [1] 48% | inhibition [2] 41% | inhibition [3] -5% | outcome [5] | outcome [6] | outcome [7] | outcome [8]
active: growth inhibition [4] 91%

CS(=O)(=O)CCNCc1nc(-c2ccc3c(Nc4ccc(Cl)cc4F)ccnc3c2)cs1
active: growth inhibition [4] 88%
inactive: growth inhibition [1] 28% | inhibition [2] 19% | inhibition [3] 1% | outcome [5] | outcome [6] | outcome [7] | outcome [8]

CN1CCN(CCc2ccc(N=Cc3c(=O)[nH]c4ccc5[nH]cccc5c34)cc2)CC1
inactive: inhibition [3] 6% | outcome [5] | outcome [6] | outcome [7] | outcome [8]
active: growth inhibition [1] 98% | inhibition [2] 51% | growth inhibition [4] 102%

c1cc(CNCCc2ccncc2)cc(-c2csc(-c3nc4ccccc4[nH]3)c2)c1
active: growth inhibition [1] 99% | growth inhibition [4] 100%
inactive: inhibition [2] 16% | inhibition [3] -8% | outcome [5] | outcome [6] | outcome [7] | outcome [8]

COc1ccc(C(=O)[C@H]2C[C@@H]2CN(C)CC(O)c2cc(C)c(OC)cc2C)cc1 (stereo partly drawn)
active: growth inhibition [1] 77% | growth inhibition [4] 90%
inactive: inhibition [2] 8% | inhibition [3] -3% | outcome [5] | outcome [6] | outcome [7] | outcome [8]

COc1cc(-c2nc3c4ccccc4c4ccccc4c3[nH]2)cc(OC)c1OC
active: growth inhibition [4] 90%
inactive: growth inhibition [1] 10% | inhibition [2] 4% | inhibition [3] 5% | outcome [5] | outcome [6] | outcome [7] | outcome [8]
